According to PubChem BioAssay AID651661 (Broad Institute, 2012):
In all, about 350,000 compounds went through this assay and about 2,300 (0.66%) were called active.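 How the source made its calls: active means mean inhibition of at least 50% after viability correction, with every replicate also passing that limit; inconclusive means mean reaches 50% but only one of two replicates passes; inactive means the rest.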 For the sample, actives were picked, then their nearest neighbours and some compounds at random.

Assay: EWS/Fli-driven NR0B1 reporter inhibitors, primary screen, A673 cells, NR0B1 luciferase, luminescence, MLPCN library (AID 651661);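 further: firefly luciferase signal divided by Alamar Blue viability fluorescence both relative to DMSO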
Conditions: viability-normalised, at 12.6 µM, hits give high values

| Structure (SMILES) | inhibition |
| --- | --- |
| CN(C)CCN1CCN(c2cc(-c3cccc(Cl)c3)nc3ccnn23)CC1 | 1.41% (inactive) |
| CO[C@H]1CN(C)C(=O)c2cc(NS(=O)(=O)c3ccccc3)ccc2OC[C@H](C)N(C(=O)NC(C)C)C[C@@H]1C | -7.63% (inactive) |
| CNC[C@H]1OCCCC[C@@H](C)Oc2ccc(NC(=O)c3ccncc3)cc2C(=O)N([C@H](C)CO)C[C@H]1C | 0.415% (inactive) |
| Cc1ccc(CS(=O)(=O)c2ncc(Cl)c(C(=O)Nc3nnc(C)s3)n2)cc1 | 67.7% (active) |
| Cc1ccc(S(=O)(=O)NC[C@H]2CC[C@@H]3[C@@H](CN3Cc3ccccc3C(=O)O)O2)cc1 | 4.08% (inactive) |
| C[C@H]1CN([C@@H](C)CO)S(=O)(=O)c2ccc(-c3cccc(C#N)c3)cc2O[C@H]1CN(C)C(=O)c1ccccc1 | 4.97% (inactive) |
| Cc1ccc(S(=O)(=O)Nc2ccc3c(c2)C(=O)N([C@H](C)CO)C[C@H](C)[C@H](CN(C)Cc2ccc(C(=O)Nc4ccccc4N)cc2)OCCCC[C@@H](C)O3)cc1 | 8.6% (inactive) |
| CN1CCN(CCCNC(=O)c2ccc(/C=C3\Oc4ccccc4N(Cc4ccc(Cl)cc4)C3=O)cc2)CC1 | 62.2% (active) |
| CCOc1ccc(C(=O)NC(=S)Nc2ccc(N3CCOCC3)c(Cl)c2)cc1[N+](=O)[O-] | 72% (active) |
| C[C@H]1CCCCO[C@H](CN(C)C(=O)CCC(F)(F)F)[C@@H](C)CN([C@@H](C)CO)C(=O)c2cc(NC(=O)Cc3ccccc3)ccc2O1 | 6.65% (inactive) |
| C[C@@H]1C[C@@H]2O[C@H]2/C=C\C=C\C(=O)Cc2c(Cl)c(O)cc(O)c2C(=O)O1 | 76.6% (active) |
| O=C(Nc1ccc(F)cc1)N[C@@H]1CC[C@H](CC(=O)N2CCCCC2)O[C@H]1CO | 6.37% (inactive) |
| Cc1ccc(S(=O)(=O)CCC(=O)Nc2nnc(CC(C)C)s2)cc1 | -2.4% (inactive) |
| CCCc1cc(=O)[nH]c(SCC(=O)N2C(C)CCCC2C)n1 (stereo not given) | -0.113% (inactive) |
| CNC[C@H]1OCCCC[C@@H](C)Oc2ccc(NC(=O)Nc3ccc(C(F)(F)F)cc3)cc2C(=O)N([C@H](C)CO)C[C@H]1C | -7.97% (inactive) |
| O=C(O)CCCCCNc1ncnc2ccc(Br)cc12 | -0.908% (inactive) |
| COCC(=O)Nc1ccc2c(c1)C(=O)N(C)[C@@H]1CC[C@H](CC(=O)NCCc3ccccc3)O[C@@H]1CO2 | 6.92% (inactive) |
| C[C@@H]1CCCCO[C@@H](CN(C)Cc2ccc3c(c2)OCO3)[C@@H](C)CN([C@@H](C)CO)C(=O)c2cc(NC(=O)Nc3ccccc3)ccc2O1 | -8.42% (inactive) |
| CCCC(=O)Nc1ccc2c(c1)C(=O)N(C)[C@H]1CC[C@@H](CC(=O)NCC(F)(F)F)O[C@@H]1CO2 | 3% (inactive) |
| C[C@@H](NC(=O)C[C@H]1CC[C@H]2[C@H](COc3ccc(NS(=O)(=O)c4ccc(Cl)cc4)cc3C(=O)N2C)O1)c1ccccc1 | 13.8% (inactive) |
| CO[C@H](C(=O)N(C)C[C@@H]1OCc2ccccc2-c2c(n(C)c3ccccc23)C(=O)N([C@@H](C)CO)C[C@H]1C)c1ccccc1 | 8.3% (inactive) |
| CO[C@@H](CN(C)C(=O)Nc1ccc(F)cc1)[C@H](C)CN(Cc1ccccc1Cl)[C@@H](C)CO | 2.29% (inactive) |
| CO[C@H]1CN(C)C(=O)c2ccc(NS(=O)(=O)c3ccccc3)cc2OC[C@H](C)N(Cc2nccs2)C[C@@H]1C | 3.5% (inactive) |
| O=C(C[C@H]1C[C@H]2c3cc(NC(=O)C4CCC4)ccc3O[C@H]2[C@@H](CO)O1)NCc1ccc(Cl)cc1 | -0.922% (inactive) |
| CC[C@]1(O)C[C@@H]2CN(CCc3c([nH]c4ccccc34)[C@@](C(=O)OC)(c3cc4c(cc3OC)N(C)[C@H]3[C@@](O)(C(=O)OC)[C@H](OC(C)=O)[C@]5(CC)C=CCN6CC[C@]43[C@@H]65)C2)C1 | 63% (active) |
| C[C@H]1CN([C@@H](C)CO)C(=O)Cc2cc(NC(=O)C3CC3)ccc2O[C@H]1CN(C)S(=O)(=O)c1ccc(Cl)cc1 | 52.2% (active) |
| Cc1cccc(S(=O)(=O)N2C[C@@H]3[C@H](c4ccccc42)[C@@H](CO)N3C(=O)c2ccccc2)c1 | 1.99% (inactive) |
| COc1ccc(NC(=O)CCCC(=O)c2ccccc2)cc1 | 10.3% (inactive) |

| Structure (SMILES) | inhibition |
| --- | --- |
| O=C(N[C@H]1CC[C@H](CCNS(=O)(=O)c2ccc(F)cc2)O[C@H]1CO)c1cccnc1 | -0.681% (inactive) |
| C[C@H]1CN([C@@H](C)CO)C(=O)c2ccccc2-c2ccccc2CO[C@H]1CN(C)Cc1ccc(-c2ccccc2)cc1 | 8.23% (inactive) |
| CO[C@H]1CN(C)C(=O)c2cc(NC(=O)C3CC3)ccc2OC[C@@H](C)N(CCc2ccccc2)C[C@H]1C | -1.43% (inactive) |
| CCS(=O)(=O)N1CCC2(CC1)CN[C@H](CO)c1c2c2ccc(OC)cc2n1C | 8.2% (inactive) |
| COc1ccc(NC(=O)C2(C)Cc3c(-c4cccc(NC(C)=O)c4)ccnc3O2)cc1 (stereo not given) | 72% (active) |
| C[C@@H]1CN([C@@H](C)CO)S(=O)(=O)c2ccc(-c3ccc(C(=O)N(C)C)cc3)cc2O[C@@H]1CN(C)C(=O)Cc1ccccn1 | -2.65% (inactive) |
| CN(C)CC(=O)N1[C@@H](C#N)[C@@H](c2ccccc2-c2ccccc2F)[C@@H]1CO | -0.399% (inactive) |
| C[C@H]1CN([C@@H](C)CO)C(=O)c2cc(-c3ccncc3)cnc2O[C@@H]1CN(C)C(=O)c1cccc(F)c1 | -6.09% (inactive) |
| COc1cccc(NC(=O)N2CC[C@@H]3[C@@H](CO)N(C)c4ccc(-c5cccc(F)c5)cc4[C@@H]32)c1 | -0.284% (inactive) |
| Cc1ccccc1-c1ccc([C@H]2[C@@H](CO)N3C(=O)CN(C(=O)c4ccncc4)C[C@H]23)cc1 | 0.78% (inactive) |
| O=C(c1ccccc1)N1CC(=O)N2[C@@H](CO)[C@H](c3ccc(C#CC4CC4)cc3)[C@@H]2C1 | -6.36% (inactive) |
| COC(=O)CC1=NN(c2ccccc2)C(=O)C1 | 2.41% (inactive) |
| Cc1cc(C(=O)Nc2cccc3c2O[C@H](CN(C)C(=O)Nc2ccccc2)[C@@H](C)CN([C@H](C)CO)C3=O)n(C)n1 | -4.28% (inactive) |
| CC(=O)Nc1ccc2nc(NC(=O)CS(=O)(=O)c3ccc(F)cc3)sc2c1 | -3.37% (inactive) |
| Cc1ccc(S(=O)(=O)N(C)C[C@@H]2Oc3ccc(NS(=O)(=O)c4ccc(F)cc4)cc3CC(=O)N([C@@H](C)CO)C[C@H]2C)cc1 | -0.853% (inactive) |
| CC(C)NC(=O)N1[C@@H]2CN(C(=O)C3CCCCC3)c3ccccc3[C@@H]2[C@@H]1CO | 1.34% (inactive) |
| Nc1c(C(=O)NCc2ccccc2)nnn1Cc1cccc(Cl)c1 | 53% (active) |
| Clc1ccc2nc(-c3ccccc3)nc(C(Cl)Cl)c2c1 | 68.5% (active) |
| CCOC(=O)C(=Cc1ccccc1)C(=O)c1ccccc1 | -15.6% (inactive) |
| C[C@@H](O)C#Cc1ccc([C@H]2[C@H]3CN(C(=O)c4ccc5c(c4)OCO5)CCCCN3[C@H]2CO)cc1 | -9.79% (inactive) |
| O=C(OC12CC3CC(CC(C3)C1)C2)c1ccc(NCc2cc(O)ccc2O)cc1 | 30.8% (inactive) |
| O=C(C1CCC1)N1CCN(c2ccccc2)CC1 | -2.08% (inactive) |
| CCC(C)Cn1c(O)cc2nn(-c3nc4ccccc4s3)c(=O)c-2c1C (stereo not given) | 64.5% (active) |
| C[C@H]1CCCCO[C@@H](CN(C)Cc2ccc3c(c2)OCO3)[C@@H](C)CN([C@@H](C)CO)C(=O)c2cc(NC(=O)Nc3ccc(F)cc3)ccc2O1 | 73.8% (active) |
| COc1cc(/C=C(/NC(=O)c2ccc(Cl)cc2Cl)C(=O)O)cc(OC)c1OC | 11.1% (inactive) |
| CCN1/C(=C\c2ccc3ccccc3[n+]2CC)Sc2cc(C)ccc21 | 56.7% (active) |
| CCC(=O)Nc1ccc2c(c1)C(=O)N(C)C[C@H](OC)[C@@H](C)CN(C(=O)c1cnccn1)[C@@H](C)CO2 | 4.08% (inactive) |
